Shown are actives, neighbours in structure and some others; about 13% of the full set was active somewhere.
MARV entry inh = blocks Marburg virus binding to or entry into cells | Marburg virus pseudotyped entry inhibition, cell reporter | Potency, µM (titrated, usually from 37.8 µM), usual class: inhibitors | 1.8% of 300,000 active | AID 540276; calls by dose curve; tested in HEK293 cells
Shiga toxin inh = Shiga toxin inhibition | 9.2% of 290,000 active | Vero cells, Shiga toxin protein synthesis inhibition reporter | AID 2315 | inhibition, % at 38.7 µM; in the data active = inhibition mostly above about 28%, no sharp cut-off; inactive = mostly below about 43%
Lassa entry inh = Lassa virus entry inhibition. Lassa virus pseudotype entry inhibition, cell reporter. Potency, µM (series often up to 37.9 µM), actives largely listed as inhibitors. 1.2% of 300,000 active; calls by dose curve; tested in HEK293 cells; also: nearly all actives have a fitted effect of over 50% in size
CHX counter = counter-screen hit for Shiga toxin inhibitors, cycloheximide; cell reporter, cycloheximide protein synthesis inhibition counterscreen; 12% of 300,000 active; max response, %; AID 2314; in the data active = max response mostly above about 13%, no sharp cut-off; inactive = mostly below about 14%; also: read at 38.3 µM for the half of the compounds with a filed dose
HCV inhibitor = HCV inhibition | 3.4% of 340,000 active | Potency, µM (top dose mostly 41.8 µM), most hits filed as inhibitors | AID 651820 | Huh7.5.1 HCVcc-Cre infection, luciferase reporter, 44 h; active = well fitted inhibition curve with a large enough effect; inconclusive = small, poorly fitted or top-dose-only effect, or another doubt; inactive = no such curve, though single readings can be large or run the other way
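Seed cells (1,000/well) for 4 h; treat with compound and infect with HCVcc-Cre, moi about 0.5. Incubate 44 h, then detect luciferase activity.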
FMDV antiviral = blocks foot and mouth disease virus; FMDV antiviral cell-based qHTS; Potency, µM (titrated, usually from 57.9 µM), hits mostly inhibitors; 1.2% of 410,000 active; calls by dose curve; tested in HEK293T cells; also: read-out not given here; nearly all actives have a fitted effect of over 45% in size
Large screens that a line does not name were inactive.

O=C([O-])c1cc(-c2ccccc2)cc(-c2ccccc2)[n+]1CCc1ccc(Cl)cc1	FMDV antiviral 35µM (no result: MARV entry inh, Shiga toxin inh, Lassa entry inh, CHX counter)
CC1CCCCN1C(=O)c1cc(-c2ccc(Cl)c(Cl)c2)on1 (configuration not stated)	CHX counter 28.6
CN(CCCNC(=O)c1cccn2c(=O)c3ccccc3nc12)Cc1ccccc1	MARV entry inh inconclusive, HCV inhibitor 11µM, FMDV antiviral inconclusive
Cc1ccc(/C=c2\sc3nc(-c4cccnc4)nn3c2=O)cc1	none
COC(=O)/C(C#N)=C1/C=Cc2ccccc2N1C	Shiga toxin inh 61, CHX counter 26
CCCCCOc1ccc(NC(=O)C(=O)NCC2CCCN2CC)cc1 (configuration not stated)	HCV inhibitor inconclusive
Cc1ccc(NC(=O)NC(=O)CN2C(=O)NC3(CCCCCCC3)C2=O)c(C)c1	none (no result: FMDV antiviral)
COc1cccc(C(=O)Nc2cccc(NC(=O)c3ccc(Cl)cc3Cl)c2)c1	Lassa entry inh inconclusive (no result: MARV entry inh, Shiga toxin inh, CHX counter, HCV inhibitor)
CC(NC(=O)CNC(=O)[C@@H]1Cc2ccccc2CN1)c1ccccc1 (some centres not stated)	none
O=C(COc1ccc2ccccc2c1)N1CCN(c2ccccc2O)CC1	Lassa entry inh inconclusive
CC1CCN(C(=O)c2cc(-c3ccc4c(c3)OCO4)on2)CC1	MARV entry inh inconclusive, Shiga toxin inh 41.4, Lassa entry inh inconclusive, CHX counter 27.5
CCN(CC)CCN(Cc1cc2cc3c(cc2[nH]c1=O)OCO3)C(=S)NCC(C)C	HCV inhibitor inconclusive, FMDV antiviral inconclusive (no result: MARV entry inh, Lassa entry inh)
CC(=O)c1c(C)[nH]c(C(=O)NC2=NCCS2)c1C	Shiga toxin inh 30.4, CHX counter 16.7
CCOc1ccc(-c2nc(-c3ccncc3)no2)cc1OCC	Shiga toxin inh 40, CHX counter 17
CCCCOc1ccc(C2CC(=O)N(C)C2=O)cc1 (configuration not stated)	Shiga toxin inh 32, CHX counter 20
Cc1cc(C)cc(NC(=O)CN(C)S(=O)(=O)c2ccc3c(c2)CCC(=O)N3)c1	none (no result: Shiga toxin inh, CHX counter, HCV inhibitor)
c1ccc(CCNc2ncnc3nc[nH]c23)cc1	MARV entry inh inconclusive, Shiga toxin inh 44.6, CHX counter 37.6, HCV inhibitor inconclusive
COc1ccc(C(=O)NCCCN2CCCC2=O)cc1	none
Cc1cccc(NC(=O)[C@H](NC(=O)[C@@H]2Cc3ccccc3CN2)c2ccccc2)c1	CHX counter 26 (no result: MARV entry inh, Lassa entry inh)
CC(=O)Nc1ccc(NC(=O)C2c3ccccc3Oc3ccccc32)cc1	none (no result: Lassa entry inh)
Cc1ccc(S(=O)(=O)Nc2cc(C)on2)cc1	none
CC(C)C(=O)Nc1cccc(NC(=S)NC(=O)c2cccs2)c1	Shiga toxin inh 75.3, CHX counter 32.5
COC(=O)c1cc2oc3ccccc3c2n1CC(=O)Nc1ccccc1OC	none
O=c1[nH]c(C2CCN(S(=O)(=O)c3ccc4c(c3)OCCO4)CC2)nc2c1nnn2Cc1ccc(F)cc1	Lassa entry inh inconclusive
CC(C)OCCCn1c(NN)nc2ccccc2c1=O	none
CCC1CN(C(=O)N2CCC(C(=O)NCc3ccccc3OC)CC2)c2ccccc2O1 (configuration not stated)	HCV inhibitor 16µM (no result: MARV entry inh, Lassa entry inh)
O=C(/C=C/c1ccc(S(=O)(=O)N2CCOCC2)cc1)Nc1ccc(F)c(F)c1F	Lassa entry inh inconclusive, HCV inhibitor inconclusive, FMDV antiviral inconclusive (no result: Shiga toxin inh, CHX counter)
Cc1ccc(C(=O)Oc2cccc(NC(=O)c3ccccc3)c2)cc1C	MARV entry inh inconclusive, Lassa entry inh inconclusive, CHX counter 16
COC(=O)[C@H]1C[C@H]1[C@@H](NC(=O)c1cccnc1)c1ccccc1	none (no result: MARV entry inh, Lassa entry inh)
CN(c1ccccc1)S(=O)(=O)c1cccc(NC(=O)c2cccc(C#N)c2)c1	HCV inhibitor 10µM, FMDV antiviral 25.1µM (no result: MARV entry inh, Shiga toxin inh, Lassa entry inh, CHX counter)
CC(C)C(=O)Nc1c2c(nn1-c1ccc([N+](=O)[O-])cc1)CS(=O)(=O)C2	none
COc1ccc(-n2cc3ccc([N+](=O)[O-])cc3n2)cc1	MARV entry inh inconclusive, Shiga toxin inh 115.1, Lassa entry inh inconclusive, CHX counter 36.6, HCV inhibitor inconclusive
COC(=O)c1nn(-c2ccc3c(c2)OCO3)cc1O	Lassa entry inh inconclusive, CHX counter 33
CCOC(=O)c1c(C)[nH]c(C(=O)CC(=O)OC)c1C	none (no result: MARV entry inh, Lassa entry inh)
CC(C)(C)n1ncc2c(=O)n(CC(=O)NCCc3ccccc3)cnc21	Shiga toxin inh 61, CHX counter 21
O=C(c1cnc(N2CCN(c3ccccn3)CC2)c2ccccc12)N1CCN(c2cccc(Cl)c2)CC1	MARV entry inh inconclusive, Lassa entry inh inconclusive, HCV inhibitor 5µM, FMDV antiviral 8.9µM
COc1ccccc1-c1noc(-c2ccccc2)n1	MARV entry inh inconclusive, Shiga toxin inh 89, CHX counter 49
